Laboratory results reported in PubChem BioAssay (NCATS).
Values joined by “and” are separate entries in the source; they are usually repeats but may differ in a detail not shown here. Equal entries are not always repeated. Inconclusive results are not listed. Values without a mark were called inactive. Active and inactive are the calls of the source. Calls come from the whole dose curve; as a rule, active = well fitted curve in the direction sought with a large enough effect; inconclusive = small, poorly fitted or top-dose-only effect, or another doubt; inactive = no such curve, though single readings can be large; an effect the other way counts as inactive or inconclusive. Where a SMILES comes first, the peptide text is derived from it. Bridges are numbered along the chain shown (N, C = ends).

Legend:
[1] = qHTS Assay for Identifying Gametocytocidal Compounds (AID 743244);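 for max response: actives lower the fluorescent signal which means gametocytes are killed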; conditions: P. falciparum 3D7 stage III-V gametocytes, alamarBlue, 72 h; max response: active compounds read low
In short: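 Using 20,000 stage III–V 3D7 gametocytes per well, compounds were incubated 72 h under 37 °C/5% CO2. Viability was then assessed by 24 h alamarBlue reduction, measured fluorometrically at 525/598 nm.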

[2] = P-glycoprotein substrates identified in KB-8-5-11 adenocarcinoma cell line, qHTS therapeutic library screen (AID 1346987); note: nearly all actives have a fitted effect of over 65% in size
In short: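 Human cervical adenocarcinoma KB-8-5-11 cells, selected in colchicine to over-express P-gp and assayed without it, were exposed for 72 h to titrated compounds. An ATP-based luminescent viability signal gave AC50.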
% is set by controls: 0 for no effect and ±100 for the full control effect; potency is the fitted concentration of half-maximal effect.

| SMILES | max response [1] | Potency [2] | Potency [1] |
| --- | --- | --- | --- |
| C=C1CC2C3CCC4=CC(=O)C=C[C@]4(C)[C@@]3(F)[C@@H](O)C[C@]2(C)[C@@]1(O)C(=O)COC(C)=O (stereo partly drawn) | -3.67% | inactive | – |
| CO[C@H]1[C@@H](O)[C@H](N)[C@@H](O[C@H]2O[C@H]([C@H](C)N)CC[C@H]2N)[C@H](O)[C@@H]1N(C)C(=O)CN | 15.1% | inactive | – |
| CC1(C)C2CC[C@]3(C)[C@H](C(=O)C=C4[C@@H]5C[C@@](C)(C(=O)O)CC[C@]5(C)CC[C@]43C)[C@@]2(C)CC[C@@H]1O[C@H]1O[C@H](C(=O)O)[C@@H](O)[C@H](O)[C@H]1O[C@@H]1O[C@H](C(=O)O)[C@@H](O)[C@H](O)[C@H]1O (stereo partly drawn) | -0.804% | inactive | – |
| O.O=C([O-])CC([S-])C(=O)[O-].[Au+].[Na+].[Na+] (stereo not drawn) | -19.1% | inactive | – |
| CCCCCCCCCCCCCCCC(=O)OC[C@@H](COP(=O)([O-])OCC[N+](C)(C)C)OC(=O)CCCCCCCCCCCCCCC | 1.44% | inactive | – |
| CCCCCCCCCCCCCCCC(=O)OC/C=C(C)/C=C/C=C(C)/C=C/C1=C(C)CCCC1(C)C | -4.83% | inactive | – |
| C=C[C@]1(C)C[C@@H](OC(=O)CO)[C@]2(C)[C@H](C)CC[C@]3(CCC(=O)[C@H]32)[C@@H](C)[C@@H]1O | 11.6% | inactive | – |
| O=P(O)(O)C(Sc1ccc(Cl)cc1)P(=O)(O)O | 17.7% | inactive | – |
| COc1cc(C[C@@H]2NCCc3cc(O)c(O)cc32)cc(OC)c1OC | -17.1% | inactive | – |
| COCC1=C(C(=O)OC(C)OC(=O)OC(C)C)N2C(=O)[C@@H](NC(=O)/C(=N\OC)c3csc(N)n3)[C@H]2SC1 (stereo partly drawn) | -2.17% and -16.2% | inactive | – |
| CCCCc1cc2c(=O)c(C(=O)OC)c[nH]c2cc1OCc1ccccc1 | 5.7% | inactive | – |
| CC(CN(C)C)CN1c2ccccc2S(=O)(=O)c2ccccc21 (stereo not drawn) | -15.2% | inactive | – |
| CC(C(=O)O)c1ccc(C2CCCCC2)c2ccccc12 (stereo not drawn) | 16% | inactive | – |
| C=CCNC1=C2C[C@@H](C)C[C@H](OC)[C@H](O)[C@@H](C)/C=C(\C)[C@H](OC(N)=O)[C@@H](OC)/C=C\C=C(/C)C(=O)NC(=CC1=O)C2=O | – | 16.4 µM (active) | 2.82 µM (active) |
| C[C@]12CC[C@@H]3c4ccc(OS(=O)(=O)O)cc4CC[C@H]3[C@@H]1CCC2=O | -15.6% | inactive | – |
| O=C1C(c2[nH]c3ccc(S(=O)(=O)O)cc3c2O)=Nc2ccc(S(=O)(=O)O)cc21 | -2.9% and 36.3% and 37.5% | inactive | – |
| NCCC[C@H](N)C(=O)O | -1.29% | inactive | – |
| O=C(O)[C@@H](O)[C@H](O)[C@H](O)[C@@H](O)C(=O)O (tested in a mixture with another compound) | 5.9% | inactive | – |
| CCN(CC)c1ccc(N=Nc2ccc(S(=O)(=O)N(C)C)cc2)c(S(=O)(=O)NCC[n+]2ccccc2)c1 | 1.66% | inactive | – |
| CC(=O)N[C@@H](C=O)[C@H](O)[C@H](O)[C@@H](O)CO | -5.02% and 7.73% | inactive | – |
| CCOC(=O)COc1ccc2c(=O)cc(-c3ccccc3)oc2c1 | 51.1% and 12.3% | inactive | – |
| CCC[C@@]1(CCc2ccccc2)CC(O)=C([C@H](CC)c2cccc(NS(=O)(=O)c3ccc(C(F)(F)F)cn3)c2)C(=O)O1 | 14.3% | inactive | – |
| CCCCCCCCCCCCCCCCCC(=O)[O][Al] | -2.25% | inactive | – |
| CCC(=O)O | -11.8% | inactive | – |
| CO[C@H]1C[C@H](O[C@H]2[C@H](C)O[C@@H](O[C@@H]3/C(C)=C/C[C@@H]4C[C@@H](C[C@]5(C=C[C@H](C)[C@@H](C6CCCCC6)O5)O4)OC(=O)[C@@H]4C=C(C)[C@@H](O)[C@H]5OC/C(=C\C=C\[C@@H]3C)[C@]54O)C[C@@H]2OC)O[C@@H](C)[C@@H]1O | -11.6% | 20.6 µM (active) | – |
| C/C(=C(/CCO)SSCC1CCCO1)N(C=O)Cc1cnc(C)nc1N (stereo not drawn) | 4.64% and -7.81% | inactive | – |
| CO/N=C(\C(=O)N[C@@H]1C(=O)N2C(C(=O)OCOC(=O)C(C)(C)C)=C(/C=C\c3scnc3C)CS[C@H]12)c1csc(N)n1 | -6.43% | inactive | – |
| CCN(CC)c1ccc(C(=C2C=CC(=[N+](CC)CC)C=C2)c2ccccc2)cc1 | – | 4.61 µM (active) | 11.2 µM (active) |
| NCCCC[C@H](NC(=O)[C@@H]1CCCN1C(=O)[C@@H]1CSSC[C@H](NC(=O)CNC(=O)CNC(=O)CN)C(=O)N[C@@H](Cc2ccc(O)cc2)C(=O)N[C@@H](Cc2ccccc2)C(=O)N[C@@H](CCC(N)=O)C(=O)N[C@@H](CC(N)=O)C(=O)N1)C(=O)NCC(N)=O (H-GGGCYFQNCPKG-NH2; disulfide 4-9) | -2% | inactive | – |
